# Results taken from PubChem BioAssay (NCATS).
# Inconclusive results are not listed. Where a call stands in place of a potency, no number is given. The source made the active and inactive calls. The call rests on the fitted dose curve; in most records, active means well fitted inhibition curve with a large enough effect; inconclusive means small, poorly fitted or top-dose-only effect; inactive means flat fitted curve, though single readings scatter.
# Molecular target: Voltage-gated inwardly rectifying potassium channel KCNH2 (Homo sapiens) (UniProt Q12809)
# Test: qHTS Assay for Small Molecule Inhibitors of the Human hERG Channel Activity (AID 588834);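 further: lower thallium flux fluorescence means stronger hERG block; nearly all actives have a fitted effect of over 50% in size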
# Conditions: U2OS BacMam hERG, FluxOR thallium flux fluorescence; series mostly up to 92.2 µM
# From the text: NIH Chemical Genomics Center [NCGC]
# National Institutes of Environmental Health Sciences [NIEHS]
# National Toxicology Program [NTP]
# We have developed a 1536-well cell-based assay for quantitative high throughput screening (qHTS) to determine in vitro hERG channel blockage as a measure of cardio toxicity with small molecules. This particular assay uses the U2OS cell line which is derived from human osteosarcoma.
# NCGC Assay Protocol Summary:
# HERG assay (FluxORTM thallium flux assay) was initially developed by Invitrogen/Molecular Probes, and then miniaturized into 1536-well plate in a homogeneous format by NCGC. This assay measures the activity of potassium channel using thallium dye (FluxOR) flux as surrogate measurement for potassium into the cells with a FDSS-7000 kinetic plate reader (Hamamatsu Corp., Hamamatsu City, Japan). The hERG ion channel is transduced into mammalian cells (U2OS) using a baculovirus (Bacmam) construct harboring the hERG K+ ion channel. So far we screened LOPAC1280 library (Sigma), the NTP collection of 1408 compounds, and the NCGC Pharmaceutical Collection (NPC), in which many well defined HERG blockers are present. The rank order potencies of many of these compounds are similar to that of other HERG assays (membrane potential, Rb+ flux, patch clamp, etc). This quick and homogeneous assay is also found to be sensitive, specific, and robust.
# Using the FluxORTM thallium flux assay, the activity of potassium channel using thallium dye (FluxOR) flux as surrogate measurement for potassium into the cells was measured in the U2OS cell line transduced with hERG K+ ion channel using a baculovirus (Bacmam) using Opti-MEM medium (Invitrogen) containing 2% fetal calf serum (FCS, HyCone) following loading buffer addition, compound treatment for around 10 minutes and finally adding stimulation buffer. The assay was performed in black clear Kalypsys 1536-well plates. In the screen, Astemizole was used as positive controls. Library compounds were measured for their ability to cause hERG channel blockage in the cell line, as reflected by a decrease in fluorescence intensity, in a concentration-dependent manner. […] AC50 values were determined from concentration-response data modeled with the standard Hill equation.
# qHTS protocol for hERG-U2OS cellular assay
# [Step] [Parameter] [Value] [Description]
# 1. Day 1: Replace medium in 70-80% confluent T225 flask with 2.5 mL of hERG-BacMam virus plus 12.5 mL of phosphate buffered saline (PBS) (corresponding roughly to a multiplicity of infection ratio of 100 virus particles/cell)
# 2. Incubation: 4 hrs @ room Temperature in Dark
# 3. Reagent; Remove virus; wash once with 25 ml DPBS
# 4. Reagent; 35 ml culture medium
# 5. Incubation; 37 °C overnight
# 6. Day2: Reagent; 3 uL; 2000 U2OS cells/well
# 7. Time; 4 hr; 37 °C incubation
# 8. Loading buffer; 1 uL; 0.7X;
# 9. Incubation: 1hr @ RT in Dark.
# 12. Time; 10min; 37 °C incubation
# 13. Read fluorescence Intensity on FDSS for 10 Sec with 1 sec interval
# 14. Reagent; 1 uL; stimulation buffer
# 15. Read fluorescence Intensity on FDSS for 2 min with 1 sec interval
# 16. Detection; Fluorescence Intensity; FDSS
# Potency means the concentration at half of the fitted maximal effect.
# Voltage-gated inwardly rectifying potassium channel KCNH2 (Homo sapiens), sequence (Q12809 whole entry, looked up): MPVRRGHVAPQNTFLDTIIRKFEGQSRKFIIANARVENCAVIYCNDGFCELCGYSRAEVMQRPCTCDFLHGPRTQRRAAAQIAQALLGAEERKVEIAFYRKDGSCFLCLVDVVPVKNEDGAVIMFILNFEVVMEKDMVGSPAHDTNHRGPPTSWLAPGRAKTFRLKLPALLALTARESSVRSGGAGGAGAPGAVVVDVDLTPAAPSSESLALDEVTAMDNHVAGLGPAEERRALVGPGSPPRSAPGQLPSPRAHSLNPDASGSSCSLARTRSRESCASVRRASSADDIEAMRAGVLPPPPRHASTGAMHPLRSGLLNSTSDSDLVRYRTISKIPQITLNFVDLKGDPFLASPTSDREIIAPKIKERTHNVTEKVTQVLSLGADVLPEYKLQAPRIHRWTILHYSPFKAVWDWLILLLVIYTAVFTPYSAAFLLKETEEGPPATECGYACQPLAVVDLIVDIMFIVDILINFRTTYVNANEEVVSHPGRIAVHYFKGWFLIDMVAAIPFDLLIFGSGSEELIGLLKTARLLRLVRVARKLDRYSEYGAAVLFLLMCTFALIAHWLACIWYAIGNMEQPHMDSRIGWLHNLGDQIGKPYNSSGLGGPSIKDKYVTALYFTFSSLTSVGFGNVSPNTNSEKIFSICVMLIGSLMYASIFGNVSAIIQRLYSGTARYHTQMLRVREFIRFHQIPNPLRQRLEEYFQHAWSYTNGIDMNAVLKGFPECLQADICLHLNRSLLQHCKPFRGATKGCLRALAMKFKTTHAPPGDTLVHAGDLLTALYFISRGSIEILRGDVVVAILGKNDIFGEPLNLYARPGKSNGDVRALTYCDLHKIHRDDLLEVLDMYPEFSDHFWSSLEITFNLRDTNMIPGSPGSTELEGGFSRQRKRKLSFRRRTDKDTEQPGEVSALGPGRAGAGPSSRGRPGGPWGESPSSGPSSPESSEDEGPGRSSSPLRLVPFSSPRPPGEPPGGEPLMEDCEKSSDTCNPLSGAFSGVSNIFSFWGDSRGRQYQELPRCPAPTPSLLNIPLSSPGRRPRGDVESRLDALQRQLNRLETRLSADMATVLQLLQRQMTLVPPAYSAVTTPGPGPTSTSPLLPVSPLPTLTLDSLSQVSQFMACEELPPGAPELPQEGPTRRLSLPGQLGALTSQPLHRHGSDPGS
row,SMILES,Potency
1,C=CCN1CC[C@@]2(C)c3cc(O)ccc3CC1[C@@H]2C,inactive
2,COc1ccc(C=O)cc1OC,inactive
3,ClC(Cl)=C(Cl)C(Cl)=C(Cl)Cl,inactive
4,CCCN(CCC)[C@@H]1CCc2c(F)ccc(O)c2C1,inactive
5,CCc1cccc(CC)c1N(COC)C(=O)CCl,inactive
6,CCCC[N+]1(C)C2CC(OC(=O)C(CO)c3ccccc3)CC1C1OC12 (stereo not given),inactive
7,CCCN1CCCC(c2cccc(O)c2)C1 (stereo not given),inactive
8,ClC1=C(Cl)C2(Cl)C3C4CC(C5OC45)C3C1(Cl)C2(Cl)Cl (stereo not given),35.5 µM (active)
9,CCCCCCCCCc1ccc(O)cc1,31.6 µM (active)
10,C[C@H]1C2Cc3ccc(O)cc3[C@]1(C)CCN2CC1CC1,inactive
11,O=C(O)COc1ccc(Cl)cc1Cl,inactive
12,C=CC1CC=CCC1 (stereo not given),inactive
13,CCSC(=O)Cl,inactive
14,C=CCc1ccc2c(c1)OCO2,inactive
15,Brc1ccc(Oc2cc(Br)c(Br)cc2Br)c(Br)c1,inactive
16,Cc1ccccc1N,inactive
17,ClC(Cl)(Cl)c1ccccc1,inactive
18,N#CC(=Cc1ccc(O)c(O)c1)C(N)=S,inactive
19,C=C(Cl)Cl,inactive
20,Cc1ccc([N+](=O)[O-])cc1C,inactive

row,SMILES,Potency
1,O=C=NC1CCCCC1,inactive
2,CCCN1CCC[C@@H](c2cccc(C#N)c2)C1,inactive
3,CC(C)(C)OO,inactive
4,Cc1cccc(C#N)c1,inactive
5,c1ccc(N=Nc2ccccc2)cc1,inactive
6,CC(C)(OO)c1ccccc1,inactive
7,C=C(C)C#N,inactive
8,Clc1nc(Cl)nc(Cl)n1,inactive
9,S=C(S)N1CCCC1,3.55 µM (active)
10,Clc1cccc(C(Cl)(Cl)Cl)n1,inactive
11,ClCBr,inactive
12,C1CCC2CCCCC2C1 (stereo not given),inactive
13,Clc1ccc2ccccc2c1,inactive
14,COc1cc(C=C(C#N)C#N)cc(O)c1O,inactive
15,BrCCBr,inactive
16,COC(=O)C(N)CCCN=C(N)N[N+](=O)[O-] (stereo not given),inactive
17,CCCN1CCc2cc(O)cc3c2C1Cc1ccc(O)c(O)c1-3 (stereo not given),7.08 µM (active)
18,Cc1ccc(O)c(C)c1,inactive
19,Clc1nc(Cl)nc(Nc2ccccc2Cl)n1,inactive
20,CC(C)[C@@]1(NC(=O)[C@@H]2C[C@@H]3c4cccc5[nH]cc(c45)C[C@H]3N(C)C2)O[C@@]2(O)C3CCCN3C(=O)[C@H](Cc3ccccc3)N2C1=O (stereo not given in full),inactive
